From the supplement of paper PMC10849652
Of roughly 8,800 targets only a part is listed; those with a hit were picked by preference. About 0.5% of all pairs of compound and target were hits.

What was measured:
Test in all cases: log2 fold change, soluble protein after heating vs DMSO (PISA); higher = thermal stabilisation; K562 lysate, 10 uM; active = over 0.2 and 3.5 SD of the protein, either way, in both replicates (recomputed)
[1] = compound: C1=CC=C(C=C1)[C@H](COC2=CC3=C(C=C2)NC(=O)N3)NC(=O)C4=CC=CN(C4=O)CC5=CC(=C(C=C5)F)F
In short: (§1)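 The values are log-two fold changes in thermal stability compared with solvent controls and come from duplicates. They were obtained by TMTpro 16plex LC-MS/MS, with channel sums equalised, on the supernatant after 21,000xg for 90 min. That supernatant came from crude K562 extract at 1 mg/mL protein treated with 10 μM compound for 30 min, heated for 3 min across 48°C-58°C, pooled and brought to 0.5% NP-40 at 4°C.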

[2] = compound: CC1=C(SC2=C1C(=N[C@H](C3=NN=C(N32)C)CC(=O)N)C4=CC=C(C=C4)Cl)C
In short: as §1

[3] = compound: CC1=C2C(=CC=C1)N=C(N(C2=O)C3=CC=CC=C3C)CN4C=NC5=C(N=CN=C54)N
In short: as §1

[4] = compound: Cc1sc2c(c1C)C(c1ccc(Cl)cc1)=N[C@@H](CC(=O)OC(C)(C)C)c1nnc(C)n1-2
In short: as §1

[5] = compound: c1ccc([C@@H]2C[C@H]2NC2CCNCC2)cc1
In short: as §1

Measured: log2 fold change

EIF2AK2 (UniProt P19525)
inactive: [1] 0.01 | [2] -0.002 | [3] -0.027 | [4] 0.216 | [5] 0.03

EP400 isoform 5 (UniProt Q96L91)
Sequence of UniProt Q96L91 (Q96L91 whole entry, looked up): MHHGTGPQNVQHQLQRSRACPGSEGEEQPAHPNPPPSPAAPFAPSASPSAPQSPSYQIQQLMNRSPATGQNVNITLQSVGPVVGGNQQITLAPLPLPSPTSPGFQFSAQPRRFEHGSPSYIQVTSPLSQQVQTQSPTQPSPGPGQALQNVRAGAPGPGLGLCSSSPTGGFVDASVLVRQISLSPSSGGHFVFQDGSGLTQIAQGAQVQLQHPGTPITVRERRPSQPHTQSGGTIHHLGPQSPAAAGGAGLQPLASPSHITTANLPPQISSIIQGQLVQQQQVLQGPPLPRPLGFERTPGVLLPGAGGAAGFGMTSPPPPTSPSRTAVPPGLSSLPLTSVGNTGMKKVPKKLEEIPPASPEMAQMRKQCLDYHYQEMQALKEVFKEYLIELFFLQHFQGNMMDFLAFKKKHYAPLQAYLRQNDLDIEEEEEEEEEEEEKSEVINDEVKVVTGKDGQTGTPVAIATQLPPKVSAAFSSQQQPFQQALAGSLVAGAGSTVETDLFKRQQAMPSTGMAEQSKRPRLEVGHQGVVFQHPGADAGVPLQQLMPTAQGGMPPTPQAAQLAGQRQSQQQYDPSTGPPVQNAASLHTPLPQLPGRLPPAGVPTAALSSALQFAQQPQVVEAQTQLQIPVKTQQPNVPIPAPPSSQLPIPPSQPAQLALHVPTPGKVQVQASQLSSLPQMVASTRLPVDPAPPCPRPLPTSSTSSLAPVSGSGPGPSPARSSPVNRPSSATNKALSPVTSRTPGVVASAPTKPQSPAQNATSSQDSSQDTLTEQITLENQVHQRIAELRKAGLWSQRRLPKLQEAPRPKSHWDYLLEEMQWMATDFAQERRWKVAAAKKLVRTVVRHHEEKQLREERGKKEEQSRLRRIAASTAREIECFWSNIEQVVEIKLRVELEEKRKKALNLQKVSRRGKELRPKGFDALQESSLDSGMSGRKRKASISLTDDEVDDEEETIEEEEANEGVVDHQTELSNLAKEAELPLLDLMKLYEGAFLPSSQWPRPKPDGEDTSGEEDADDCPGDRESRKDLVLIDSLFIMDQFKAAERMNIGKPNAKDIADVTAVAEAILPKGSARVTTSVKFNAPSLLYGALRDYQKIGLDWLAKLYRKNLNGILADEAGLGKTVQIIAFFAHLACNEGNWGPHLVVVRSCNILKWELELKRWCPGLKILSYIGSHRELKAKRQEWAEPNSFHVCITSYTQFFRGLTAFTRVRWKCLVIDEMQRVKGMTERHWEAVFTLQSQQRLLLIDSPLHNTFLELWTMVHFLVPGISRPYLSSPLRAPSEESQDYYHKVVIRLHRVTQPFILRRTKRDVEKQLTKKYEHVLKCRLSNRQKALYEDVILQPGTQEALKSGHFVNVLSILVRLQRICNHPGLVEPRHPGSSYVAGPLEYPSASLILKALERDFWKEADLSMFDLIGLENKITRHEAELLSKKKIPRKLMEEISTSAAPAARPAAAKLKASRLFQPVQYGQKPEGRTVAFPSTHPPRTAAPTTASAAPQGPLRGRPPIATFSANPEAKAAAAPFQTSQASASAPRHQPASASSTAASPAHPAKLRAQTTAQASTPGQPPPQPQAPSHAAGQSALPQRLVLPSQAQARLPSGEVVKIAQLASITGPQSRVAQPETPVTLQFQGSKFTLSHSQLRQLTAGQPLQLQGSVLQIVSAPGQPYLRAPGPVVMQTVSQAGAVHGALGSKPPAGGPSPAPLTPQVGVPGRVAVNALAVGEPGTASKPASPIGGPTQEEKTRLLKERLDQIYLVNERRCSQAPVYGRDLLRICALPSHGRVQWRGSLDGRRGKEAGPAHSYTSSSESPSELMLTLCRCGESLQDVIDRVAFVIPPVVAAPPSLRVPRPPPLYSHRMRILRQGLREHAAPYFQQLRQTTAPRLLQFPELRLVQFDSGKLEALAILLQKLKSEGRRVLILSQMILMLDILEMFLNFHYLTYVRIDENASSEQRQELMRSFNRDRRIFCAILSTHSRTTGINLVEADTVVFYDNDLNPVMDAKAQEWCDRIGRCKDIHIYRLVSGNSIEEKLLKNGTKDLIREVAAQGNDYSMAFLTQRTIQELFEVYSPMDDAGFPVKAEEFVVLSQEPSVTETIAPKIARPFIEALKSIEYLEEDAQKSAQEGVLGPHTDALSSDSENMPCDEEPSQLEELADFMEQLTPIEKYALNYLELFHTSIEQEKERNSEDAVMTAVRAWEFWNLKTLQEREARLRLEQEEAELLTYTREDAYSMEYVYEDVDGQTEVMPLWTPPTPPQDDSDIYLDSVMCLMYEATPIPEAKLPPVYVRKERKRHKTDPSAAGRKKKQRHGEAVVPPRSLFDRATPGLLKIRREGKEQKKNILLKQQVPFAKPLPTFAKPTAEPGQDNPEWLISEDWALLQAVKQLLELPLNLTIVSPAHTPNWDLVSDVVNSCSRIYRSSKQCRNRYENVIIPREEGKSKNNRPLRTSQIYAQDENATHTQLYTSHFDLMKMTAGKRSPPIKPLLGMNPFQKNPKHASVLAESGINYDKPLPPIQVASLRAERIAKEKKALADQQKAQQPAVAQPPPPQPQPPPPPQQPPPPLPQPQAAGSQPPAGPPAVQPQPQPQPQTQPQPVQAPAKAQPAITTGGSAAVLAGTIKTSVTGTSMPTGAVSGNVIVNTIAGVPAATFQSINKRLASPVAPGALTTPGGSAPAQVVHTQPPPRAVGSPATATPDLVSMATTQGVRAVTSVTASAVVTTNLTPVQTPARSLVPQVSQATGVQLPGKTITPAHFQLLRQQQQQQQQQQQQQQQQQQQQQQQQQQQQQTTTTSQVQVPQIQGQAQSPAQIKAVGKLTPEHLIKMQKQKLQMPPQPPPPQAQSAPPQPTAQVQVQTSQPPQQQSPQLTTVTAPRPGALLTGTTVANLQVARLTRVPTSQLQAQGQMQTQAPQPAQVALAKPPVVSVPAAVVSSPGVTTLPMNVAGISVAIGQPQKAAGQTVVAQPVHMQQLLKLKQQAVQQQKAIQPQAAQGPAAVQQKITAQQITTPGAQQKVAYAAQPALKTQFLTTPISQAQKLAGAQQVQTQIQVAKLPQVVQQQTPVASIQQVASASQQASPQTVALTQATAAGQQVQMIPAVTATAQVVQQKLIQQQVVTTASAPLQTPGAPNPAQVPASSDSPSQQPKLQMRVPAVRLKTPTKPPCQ
inactive: [1] -0.008 | [2] 0.024 | [3] -0.014 | [4] 0.06 | [5] 0.016

GDPD1 (UniProt Q8N9F7)
Sequence of UniProt Q8N9F7 (Q8N9F7 whole entry, looked up): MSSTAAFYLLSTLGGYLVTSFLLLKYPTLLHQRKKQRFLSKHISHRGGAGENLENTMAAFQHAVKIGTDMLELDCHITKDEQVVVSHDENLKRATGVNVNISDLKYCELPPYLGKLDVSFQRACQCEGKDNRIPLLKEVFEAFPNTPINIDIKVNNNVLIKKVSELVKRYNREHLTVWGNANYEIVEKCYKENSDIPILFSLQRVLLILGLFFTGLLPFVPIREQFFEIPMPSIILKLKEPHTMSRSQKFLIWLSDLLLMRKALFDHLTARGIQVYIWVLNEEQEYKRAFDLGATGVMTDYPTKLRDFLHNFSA
inactive: [1] -0.047 | [2] 0.018 | [3] 0.117 | [4] 0.024 | [5] -0.036

EEF1A1, A0A087WVQ9
inactive: [1] -0.053 | [2] 0.093 | [3] -0.042 | [4] -0.001 | [5] 0.049

FADS1, A0A0A0MR51
inactive: [1] 0.071 | [2] -0.019 | [3] -0.027 | [4] -0.035 | [5] 0.013

FCHO1 (UniProt O14526)
inactive: [1] -0.026 | [2] 0.066 | [3] -0.025 | [4] 0.009 | [5] 0.027

EPB41, A0A2R8Y783
inactive: [1] -0.056 | [2] -0.031 | [3] 0.142 | [4] -0.131 | [5] 0.033

GABPB1 isoform 3 (UniProt Q06547)
Sequence of UniProt Q06547 (Q06547 whole entry, looked up): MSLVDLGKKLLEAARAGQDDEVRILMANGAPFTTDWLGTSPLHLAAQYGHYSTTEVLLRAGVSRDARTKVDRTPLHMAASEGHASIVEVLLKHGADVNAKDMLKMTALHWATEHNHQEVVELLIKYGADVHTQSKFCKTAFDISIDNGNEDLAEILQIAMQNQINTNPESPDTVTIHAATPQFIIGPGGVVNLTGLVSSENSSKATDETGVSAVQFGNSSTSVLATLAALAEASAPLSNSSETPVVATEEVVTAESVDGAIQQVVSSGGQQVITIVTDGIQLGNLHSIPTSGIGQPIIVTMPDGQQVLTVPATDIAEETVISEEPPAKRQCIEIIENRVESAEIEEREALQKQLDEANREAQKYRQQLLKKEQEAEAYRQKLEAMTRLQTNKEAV
inactive: [1] 0.039 | [2] 0.052 | [3] -0.017 | [4] -0.024 | [5] -0.025

EPB41 (UniProt P11171)
Sequence of UniProt P11171 (P11171 whole entry, looked up): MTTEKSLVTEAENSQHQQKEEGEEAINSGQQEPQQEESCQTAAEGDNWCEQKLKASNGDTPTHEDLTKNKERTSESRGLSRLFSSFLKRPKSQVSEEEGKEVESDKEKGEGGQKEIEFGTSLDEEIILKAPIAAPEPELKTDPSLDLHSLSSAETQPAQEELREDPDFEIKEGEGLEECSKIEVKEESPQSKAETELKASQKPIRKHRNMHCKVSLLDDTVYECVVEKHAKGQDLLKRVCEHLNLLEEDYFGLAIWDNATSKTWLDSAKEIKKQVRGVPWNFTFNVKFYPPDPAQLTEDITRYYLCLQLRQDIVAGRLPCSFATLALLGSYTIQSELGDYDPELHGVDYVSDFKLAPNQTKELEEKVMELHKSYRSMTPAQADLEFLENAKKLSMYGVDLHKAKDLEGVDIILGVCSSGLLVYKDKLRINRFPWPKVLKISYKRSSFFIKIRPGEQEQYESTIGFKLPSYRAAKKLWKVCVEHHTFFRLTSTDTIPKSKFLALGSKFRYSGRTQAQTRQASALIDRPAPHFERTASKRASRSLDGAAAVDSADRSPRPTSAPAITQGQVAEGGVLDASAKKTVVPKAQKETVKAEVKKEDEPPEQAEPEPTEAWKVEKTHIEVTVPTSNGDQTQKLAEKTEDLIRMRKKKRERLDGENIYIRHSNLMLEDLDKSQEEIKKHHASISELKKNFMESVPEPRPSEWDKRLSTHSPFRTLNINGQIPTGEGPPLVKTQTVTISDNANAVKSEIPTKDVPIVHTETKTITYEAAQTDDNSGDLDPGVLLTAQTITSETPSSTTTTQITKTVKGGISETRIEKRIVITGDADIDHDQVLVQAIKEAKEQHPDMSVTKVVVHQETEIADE
inactive: [1] -0.004 | [2] -0.021 | [3] -0.023 | [4] 0.027 | [5] 0.032
